Mcl1 Noxa PPI: disrupts binding of human Mcl-1 to Noxa peptide. TR-FRET Mcl-1/Noxa peptide binding, 2 h. inhibition, % at 21.7 µM. 220,000 tested, 1.5% active. AID 1022;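 active = compounds that cut the protein-peptide binding signal by more than 50% relative to plate controls in a single-dose test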;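 also: His-tagged Mcl-1 with rhodamine Noxa BH3 peptide and terbium anti-His antibody; 0% = Mcl-1 plus Noxa peptide wells and 100% = peptide-only wells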
Target sequence (Q07820 whole entry, looked up): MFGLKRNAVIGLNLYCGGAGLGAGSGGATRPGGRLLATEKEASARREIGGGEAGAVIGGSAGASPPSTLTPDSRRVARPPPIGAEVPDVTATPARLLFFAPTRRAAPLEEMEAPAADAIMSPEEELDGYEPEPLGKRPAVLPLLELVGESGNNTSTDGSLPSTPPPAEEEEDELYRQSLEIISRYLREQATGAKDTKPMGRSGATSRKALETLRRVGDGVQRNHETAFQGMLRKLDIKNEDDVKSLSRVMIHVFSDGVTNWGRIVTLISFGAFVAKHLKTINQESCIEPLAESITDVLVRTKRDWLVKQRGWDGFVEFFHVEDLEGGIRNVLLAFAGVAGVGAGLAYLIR
Bcl-xL primary: Bcl-xL (human) inhibition | GST-Bcl-xL / FITC-Bim BH3 peptide fluorescence polarization | inhibition, % at 10.9 µM | 320,000 tested, 0.7% active;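 active = inhibition above the mean of all tested compounds plus 3 SD, cutoff set per campaign, cut at about 30% in these data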;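 also: 0% = DMSO wells and 100% = unlabeled Bim-BH3 peptide competitor; inhibitors lower millipolarization by displacing the labeled peptide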
Target sequence (Q07817 whole entry, looked up): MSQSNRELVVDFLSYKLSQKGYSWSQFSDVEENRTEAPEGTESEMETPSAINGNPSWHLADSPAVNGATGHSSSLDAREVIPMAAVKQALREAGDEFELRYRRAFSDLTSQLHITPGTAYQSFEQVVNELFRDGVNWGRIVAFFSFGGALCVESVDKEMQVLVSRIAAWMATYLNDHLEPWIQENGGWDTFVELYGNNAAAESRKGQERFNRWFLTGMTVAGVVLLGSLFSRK
MCL1-BIM inh: inhibitors of human MCL1 binding to BIM-BH3 peptide. Q07820. inhibition, % at 10.9 µM. 320,000 tested, 0.68% active. GST-MCL1 / FITC-Bim-BH3 fluorescence polarization. AID 2057;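 active = inhibition above the mean inhibition of all tested compounds plus 3 SD, set per campaign, cut at about 40% in these data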;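 also: 0% = DMSO wells and 100% = unlabeled Bim-BH3 peptide control; higher means more loss of mP so more displacement of Bim peptide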
Mcl-1 Bim block: human Bim-Mcl-1 interaction inhibition. 190,000 tested, 0.1% active. Q07820. Bead-based flow cytometry, Bim peptide-Mcl-1 binding. AID 1009. inhibition, % at 10 µM; in the data active = inhibition above about 40%;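 also: 0% = no compound tracer wells and 100% = peptide blocker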
Mcl1 Bid PPI: disrupts binding of human Mcl-1 to Bid peptide; TR-FRET Mcl-1/Bid-Dy647 peptide binding, 1536-well; inhibition, % at 21.7 µM; 220,000 tested, 0.97% active;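 active = compounds that cut the binding signal by more than half at the single screening dose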;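 also: His-tagged Mcl-1 with europium anti-His antibody binding Bid BH3 peptide; 0% = Mcl-1 plus peptide wells and 100% = peptide-only wells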
GLD-1 RNA inh: GLD-1-TGE RNA interaction inhibition (C. elegans); Q17339; purified GLD-1 + fluorescein TGE RNA, fluorescence polarization; inhibition, % at 5.96 µM; 320,000 tested, 0.44% active;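 active = percent inhibition above a per-plate cutoff, the plate mean of test compounds plus 3 SD, cut at about 30% in these data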;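 also: 0% = DMSO wells with GLD-1 and probe and 100% = wells lacking GLD-1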
* marks the source's active call; other numbers are inactive results. Sampled rows, rich in hits. Any-hit rate of the full collection: about 2.3%.

For CCOC(=O)[C@@H]1[C@H]2COc3ccccc3[C@@H]2N2C(=O)N(c3ccc(OC)cc3)C(=O)[C@@]12C the results were Bcl-xL primary 10, MCL1-BIM inh 0 and GLD-1 RNA inh 1.
Cc1nc2ccccn2c1-c1ccnc(=S)[nH]1 was read as Mcl1 Noxa PPI 57*, Bcl-xL primary -24, MCL1-BIM inh 6, Mcl1 Bid PPI -30 and GLD-1 RNA inh 0.
For N=C1/C(=C\c2coc3ccc(O)cc3c2=O)C(=O)N=C2SC=CN12 the results were Mcl1 Noxa PPI 45, Bcl-xL primary 61*, MCL1-BIM inh -23, Mcl1 Bid PPI -28 and GLD-1 RNA inh 55*.
Screening Nn1c(SCC(=O)NCCN2C(=O)CSC2=O)nnc1-c1ccc(OC(F)F)cc1 returned Bcl-xL primary -8, MCL1-BIM inh -10 and GLD-1 RNA inh 1.
COC(=O)CCC(=O)OC1(C)C(=O)C2=CN(Cc3ccco3)C(c3ccc(OC)cc3)=CC2=C(Br)C1=O (stereo unspecified) was read as Bcl-xL primary 52*, MCL1-BIM inh 49* and GLD-1 RNA inh 44*.
For COc1cccc(N2[C@@H](CC(C)=O)c3cc(C(F)(F)F)ccc3S2(=O)=O)c1 the results were Bcl-xL primary 4, MCL1-BIM inh -2 and GLD-1 RNA inh -8.
`CCCN1CCN(C(=O)c2cc(COc3ccc(F)c(F)c3)on2)CC1` gave Bcl-xL primary 2, MCL1-BIM inh 6 and GLD-1 RNA inh 6.
`CC(/C=N\Nc1nnc2c(n1)[nH]c1c(C)cccc12)=C\c1ccco1` gave Mcl1 Noxa PPI 87*, Bcl-xL primary 5, MCL1-BIM inh 9, Mcl-1 Bim block 0, Mcl1 Bid PPI 78* and GLD-1 RNA inh 4.
Screening Cc1cc2oc(C(=O)Nc3ccc(S(=O)(=O)Nc4nccs4)cc3)cc(=O)c2cc1Cl returned Mcl1 Noxa PPI 62*, Bcl-xL primary 5, MCL1-BIM inh 8, Mcl-1 Bim block 7, Mcl1 Bid PPI 26 and GLD-1 RNA inh 4.
Screening NS(=O)(=O)c1ccc(CCNC(=O)c2cc(-c3ccccn3)nc3ccc(Br)cc23)cc1 returned Mcl1 Noxa PPI 22, Bcl-xL primary -1, MCL1-BIM inh 5, Mcl-1 Bim block 5, Mcl1 Bid PPI -36 and GLD-1 RNA inh 6.
`Cc1ccc2cc(/C=N/NC(=O)c3ccccc3O)c(Cl)nc2c1` gave Mcl1 Noxa PPI 64*, Bcl-xL primary 3, MCL1-BIM inh 8, Mcl-1 Bim block 10, Mcl1 Bid PPI -7 and GLD-1 RNA inh 8.
Screening N#CC1=C(N)Oc2cc(N)ccc2C1c1ccc(F)cc1 (stereo unspecified) returned Mcl1 Noxa PPI 0, Bcl-xL primary 6, MCL1-BIM inh 5, Mcl-1 Bim block -4, Mcl1 Bid PPI -17 and GLD-1 RNA inh 2.
Screening CCCOc1ncnc2c1[nH]c1ccc(OC)cc12 returned Mcl1 Noxa PPI 12, Bcl-xL primary 11, MCL1-BIM inh 0, Mcl1 Bid PPI -2 and GLD-1 RNA inh -1.
Screening Cc1[nH]c(=O)[nH]c(=O)c1NC(=O)c1sc2nc3c(C)cccc3cc2c1N returned Mcl1 Noxa PPI 36, Bcl-xL primary 8, MCL1-BIM inh 14, Mcl-1 Bim block -5, Mcl1 Bid PPI -59 and GLD-1 RNA inh -13.
Screening COc1cc(O)c2c(c1)OC(c1ccc(O)cc1)CC2=O (stereo unspecified) returned Mcl1 Noxa PPI 17, Bcl-xL primary -2, MCL1-BIM inh 2, Mcl-1 Bim block -5, Mcl1 Bid PPI 1 and GLD-1 RNA inh 7.
For O=[N+]([O-])c1ccccc1/C=N/n1c(-c2cccnc2)n[nH]c1=S the results were Mcl1 Noxa PPI 46, Bcl-xL primary -24, MCL1-BIM inh -17, Mcl-1 Bim block -9, Mcl1 Bid PPI -37 and GLD-1 RNA inh 8.
CCN1/C(=C/c2ccc3cc(C)ccc3[n+]2CC)Sc2ccccc21 was read as Mcl1 Noxa PPI -17, Bcl-xL primary -40, MCL1-BIM inh -106, Mcl-1 Bim block 5, Mcl1 Bid PPI 9 and GLD-1 RNA inh 57*.
Screening COCCN1C=C2C(=O)C(C)(OC(=O)CCC(=O)OC)C(=O)C(Br)=C2C=C1c1ccc(OC)cc1 (stereo unspecified) returned Bcl-xL primary 37*, MCL1-BIM inh 44* and GLD-1 RNA inh 18.
Screening Cc1nnc(NC(=O)CSC2=NN3CCCC(=O)N=C3S2)s1 returned Mcl1 Noxa PPI 35, Bcl-xL primary -2, MCL1-BIM inh -3, Mcl-1 Bim block 0, Mcl1 Bid PPI -30 and GLD-1 RNA inh 4.
CSc1ccc(CN2CCC(C(=O)NCc3ccc(C)cc3)CC2)cc1 was read as Mcl1 Noxa PPI 29, Bcl-xL primary 3, MCL1-BIM inh -7, Mcl-1 Bim block 0, Mcl1 Bid PPI 50* and GLD-1 RNA inh 2.
For Cc1ccc(-n2c(SCC(=O)N/N=C/c3c(C)nn(-c4ccccc4)c3C)nc3ccccc3c2=O)cc1 the results were Mcl1 Noxa PPI -27, Bcl-xL primary 7, MCL1-BIM inh 14, Mcl-1 Bim block -3, Mcl1 Bid PPI 53* and GLD-1 RNA inh 8.
CCN=c1scc(C)n1/N=C/c1cc(Br)c(O)c(Br)c1 was read as Mcl1 Noxa PPI 73*, Bcl-xL primary 7, MCL1-BIM inh 12, Mcl-1 Bim block -1, Mcl1 Bid PPI -4 and GLD-1 RNA inh 5.
For O=C(Cc1ccccc1)N1CCN(c2ccc([N+](=O)[O-])cc2)CC1 the results were Bcl-xL primary 7, MCL1-BIM inh -3 and GLD-1 RNA inh 2.
For O=S(=O)(CCc1nc2ccccc2s1)c1ccc2ccccc2c1 the results were Mcl1 Noxa PPI 10, Bcl-xL primary 7, MCL1-BIM inh 7, Mcl-1 Bim block -2, Mcl1 Bid PPI 15 and GLD-1 RNA inh 1.
For O=C(O)c1cccc(NC(=S)N/N=C/c2ccccc2OCc2ccc(Br)cc2)c1 the results were Mcl1 Noxa PPI 52*, Bcl-xL primary 11, MCL1-BIM inh 25, Mcl-1 Bim block -4, Mcl1 Bid PPI -37 and GLD-1 RNA inh 1.
For Cc1ccc(CN2CCN(C/C=C/c3ccc(F)cc3)CC2CCO)o1 (stereo unspecified) the results were Mcl1 Noxa PPI -2, Bcl-xL primary 1, MCL1-BIM inh -4, Mcl-1 Bim block 15, Mcl1 Bid PPI -49 and GLD-1 RNA inh 0.
`Fc1cccc(Nc2nc(-c3ccncc3)nc3ccccc23)c1` gave Mcl1 Noxa PPI 26, Bcl-xL primary -10, MCL1-BIM inh -2, Mcl-1 Bim block 47*, Mcl1 Bid PPI 30 and GLD-1 RNA inh -5.
`Clc1ccc(SCc2cn3ccccc3n2)cc1` gave Mcl1 Noxa PPI -1, Bcl-xL primary 2, MCL1-BIM inh 2, Mcl-1 Bim block -2, Mcl1 Bid PPI -25 and GLD-1 RNA inh 1.

Screens from PubChem BioAssay.
